HEK293 cAMP cs: parental HEK293 cAMP activation (counter-screen); Potency, µM (series often up to 57.1 µM), inactives show at the highest dose activation, usual class: activators; parental HEK293 CNG cAMP sensor, membrane potential fluorescence; 73,000 compounds, 2.5% hits; also: % of control where 0% means no effect; nearly all actives have a fitted effect of over 55% in size
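Parental HEK 293 cells stably expressing a modified CNG channel (no TSHR) report cAMP rise as membrane depolarization. Membrane potential dye with 100 uM RO 20-1724 was loaded for 60 min at room temperature, then compound added for 30 min; fluorescence read at 590 nm.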
TSHR ag: agonists of human thyroid stimulating hormone receptor | P16473 | HEK293-CNG-TSHR cells (CNG channel as cAMP sensor), membrane potential dye, cAMP | Potency, µM (highest dose often 57.1 µM), inactives show at the top dose activation, usual class: activators | 73,000 compounds, 0.48% hits | AID 926; active = well fitted activation curve with a large enough effect in the main read-out, with a control signal flat, not every such curve was filed as active; inconclusive = small, poorly fitted or top-dose-only effect, or a change in a side signal; inactive = no such curve, though single readings can be large or run the other way; % of control where 0% means no effect;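 also: the control signal comes from parental cells without the receptor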
Target sequence (P16473 whole entry, looked up): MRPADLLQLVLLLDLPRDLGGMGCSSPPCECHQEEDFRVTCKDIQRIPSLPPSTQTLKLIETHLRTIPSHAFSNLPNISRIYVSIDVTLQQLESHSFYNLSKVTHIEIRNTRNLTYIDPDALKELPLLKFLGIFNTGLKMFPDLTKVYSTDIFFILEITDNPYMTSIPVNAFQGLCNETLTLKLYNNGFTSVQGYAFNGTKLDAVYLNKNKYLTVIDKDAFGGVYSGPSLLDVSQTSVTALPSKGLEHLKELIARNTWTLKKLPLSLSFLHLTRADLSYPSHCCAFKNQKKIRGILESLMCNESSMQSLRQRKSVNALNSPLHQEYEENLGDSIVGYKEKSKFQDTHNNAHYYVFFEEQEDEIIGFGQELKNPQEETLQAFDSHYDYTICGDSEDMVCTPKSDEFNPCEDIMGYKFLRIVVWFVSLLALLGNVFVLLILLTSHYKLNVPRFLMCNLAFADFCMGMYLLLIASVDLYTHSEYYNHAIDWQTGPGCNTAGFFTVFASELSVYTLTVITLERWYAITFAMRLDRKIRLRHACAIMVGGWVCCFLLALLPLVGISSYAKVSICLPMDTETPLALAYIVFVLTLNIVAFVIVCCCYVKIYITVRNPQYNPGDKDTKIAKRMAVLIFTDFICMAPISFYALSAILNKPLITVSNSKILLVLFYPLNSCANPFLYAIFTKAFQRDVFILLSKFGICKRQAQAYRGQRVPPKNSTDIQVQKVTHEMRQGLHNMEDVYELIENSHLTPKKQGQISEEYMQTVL
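HEK 293 cells stably expressing TSHR and a modified CNG channel, with CNG-only parental cells as counterscreen, were preloaded 60 min at room temperature with membrane potential dye containing 100 uM RO 20-1724. Compound exposure was 30 min, and depolarization was read as fluorescence at 590 nm.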
IkB signaling: inhibitors of IkB signaling in ABC-DLBCL cells | ABC-DLBCL IkBa-CBG/CBR dual luciferase ratio, 4 h; response scale: scaled: untreated 0%, proteasome inhibitor 100% | Potency, µM (series often up to 57.1 µM), for the others: top-dose IkBa stabilization activation | 110,000 compounds, 0.04% hits; active = well fitted curve in the direction sought with a large enough effect in the signal ratio, not every such curve was filed as active; inconclusive = small, poorly fitted or top-dose-only effect, or a change in a side signal; the % refers to the signal ratio;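 also: the direction sought is a rising ratio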
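In this assay, an IκBα–CBG68 fusion accumulates when IKK-driven degradation is blocked; native CBR normalizes for cell number. OCI-Ly3 cells were treated 4 h with compound and doxycycline, then green and red light read after Chroma-Glo addition.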
CRE Fsk mod: modulators of forskolin-stimulated CRE signaling in CHO cells | CHO CRE-bla reporter (cAMP response element driving beta-lactamase), forskolin EC10, beta-lactamase ratio | Potency, µM (series often up to 38.2 µM), without a hit: top-dose activity change, negative = inhibition, actives largely listed as activators | 71,000 compounds, 2.5% hits; active = well fitted activation curve with a large enough effect in the signal ratio, with a control signal flat, not every such curve was filed as active; inconclusive = small, poorly fitted or top-dose-only effect, or effect the other way, or a change in a side signal; the % refers to the signal ratio; also: % of control where 0% means no effect
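CRE-bla CHO reporter cells treated with compound titration plus EC10 NKH 477 (water-soluble forskolin), incubated 3 h at 37 °C; CCF4 loading 2 h at room temperature, 460/530 nm emission ratio read, AC50 values derived for positive or negative modulators.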
ERK AVP block: blocks ERK signaling stimulated by vasopressin. HEK293-V1b, vasopressin-stimulated pERK AlphaScreen. Potency, µM (highest dose often 57.5 µM), for the others: top-dose activity, negative = inhibition, most hits filed as inhibitors. 72,000 compounds, 0.99% hits. AID 995; also: % is scaled to controls: 0 for no effect and ±100 for the full control effect; nearly all actives have a fitted effect of over 55% in size
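HEK293 cells stably expressing V1b receptor, preincubated 30 min at 37 °C with compound, then stimulated 5 min with 25 nM vasopressin. Phospho-ERK by AlphaScreen SureFire after 5 h RT; normalized to DMSO and vasopressin; AC50 by Hill fit.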
Numbers without * were called inactive; ? = inconclusive; . = no result shown; [ ] = remark or other dose. The list is not random: actives were taken first. Their share in the collection is about 3.6%. Unless noted, calls follow the shape of the dose curve; as a rule, active = well fitted curve in the direction sought with a large enough effect; inconclusive = small, poorly fitted or top-dose-only effect, or another doubt; inactive = no such curve, though single readings can be large; an effect the other way counts as inactive or inconclusive. Potency is read from the fitted curve at half-maximal effect.

SMILES	HEK293 cAMP cs	TSHR ag	IkB signaling	CRE Fsk mod	ERK AVP block
c1ccc(CNCCN2CCNCC2)nc1	?	?	-1%	-9%	-5%
CCCCOc1ccc(C2=NC(c3cccs3)=Nc3ccc(CC)cc3N2)cc1	.	.	-3%	.	.
Cn1cnnc1SCC(=O)NCc1cccc(C(F)(F)F)c1	0%	3%	3%	14%	13%
C=CCn1c(SCC(=O)NCc2ccco2)nc2sc3c(c2c1=O)CCCCC3	?	?	1%	-2%	-21%
COc1cc(Cl)c(C)cc1NC(=O)CSc1nc2ccccc2o1	?	?	?	5%	11%
O=C(c1ccccc1)N(Cc1ccccc1)c1ccccn1	21%[11.4 µM]	4µM*	3%	?	-11%
CCC(C)(C(=O)NC1CCCC1)N(CC1CCCO1)C(=O)c1ccc2c(c1)OCO2 (stereo unspecified)	?	?	0%	-6%	23%
CCC(C)NC(=O)c1c2c(nc3ccccc13)C(=O)N(C1CCCCC1)C2 (stereo unspecified)	.	.	0%	.	.
Cn1c(C(=O)NCc2ccc3c(c2)OCO3)cc2sccc21	?	?	2%	-2%	-23%
CCc1nc(NCc2ccco2)c2oc3ccccc3c2n1	30%	.	0%	4µM*	-18%
COCCN(CCOC)S(=O)(=O)c1ccc(C(=O)Nc2nc(-c3ccncc3)cs2)cc1	4%	.	?	9%	25µM*
O=C(O)Cn1nc(-c2ccccc2)c2ccccc21	11%	9%	5%	-6%	.
Cc1cccc(CNc2ncnc3ccc(-c4ccccc4C#N)cc23)c1	25µM*	?	0%[11.4 µM]	?	-20%
Cc1occc1-c1nnc(SCC(=O)Nc2ccccc2N2CCCCC2)n1C	32µM*	?	0%	11%	-5%
COc1ccc(NS(=O)(=O)c2ccc3c(c2)NC(=O)CCS3)c(OC)c1	.	.	0%	.	.
CC1CCc2sc3c(c2C1)c1ncnn1c(=O)n3CC(=O)c1ccc(Br)cc1 (stereo unspecified)	16µM*	?	0%	-1%	0%
CCOC(=O)C1CCN(c2ncnc3c2[nH]c2cccc(OC)c23)CC1	-9%	-26%	6%	?	-21%
O=C(OCCCCN1C(=O)c2ccccc2C1=O)c1n[nH]c2ccccc12	25%	6%	?	8%	?
COc1ccc(-c2nnc(CSc3nc4ccccc4c(=O)n3C)o2)cc1OC	25µM*	?	0%	?	?
COc1ccc(CNc2ccnc(-c3ccc(C(=O)N(C)C)cc3)n2)c(OC)c1	0.79µM*	?	-1%[11.4 µM]	?	4%
Cn1cc(/C=N/n2cnc3scc(-c4ccc(Cl)cc4)c3c2=O)c2ccccc21	14%	9%	?	1µM*	5%
Cc1ccc(C)c(Cn2c(CO)nc3ccccc32)c1	25µM*	?	-3%	1%	-7%
CCn1c(SCC(=O)c2cc(OC)ccc2OC)nnc1-c1ccncc1	25µM*	?	5%	?	14%
O=C(O)CCSSCCC(=O)O	-12%	?	0%	-13%	4%
CSc1nc(C)cc(Nc2ccc(O)c(CN3CCCCC3)c2)n1	-1%[11.4 µM]	-1%[11.4 µM]	-1%[11.4 µM]	1%[7.6 µM]	-4%[11.5 µM]
SMILES	HEK293 cAMP cs	TSHR ag	IkB signaling	CRE Fsk mod	ERK AVP block
O=C(Nc1ccc2c(c1)OCO2)C1Cc2ccccc2CN1S(=O)(=O)c1cccs1 (stereo unspecified)	14%	16%	?	?	-47%
CCN(CC)S(=O)(=O)c1cccc(-c2nnc(SC(C)C#N)n2Cc2ccccc2)c1 (stereo unspecified)	25µM*	?	0%	7%	-22%
COc1ccc2[nH]cc(CCNc3ccnc(-c4ccc5c(c4)OCO5)n3)c2c1	?	?	5%[11.4 µM]	17%	32µM*
COc1ccc(C2CC(C(F)(F)F)n3ncc(C(=O)NCc4cccnc4)c3N2)cc1OC (stereo unspecified)	3%	3%	-4%	13µM*	?
O=C(NCc1ccc2c(c1)OCO2)c1ccc(-c2ccc(Cl)cc2)o1	?	?	?	?	32µM*
O=C(NC(=O)c1ccc(Cl)cc1)Nc1cc(N2CCCCC2)ncn1	17%	13%	-3%	?	7%
COC(=O)[C@@]1(Cc2ccccc2)[C@H]2c3cc(C(=O)N4CCCC4)n(Cc4ccc(S(C)(=O)=O)cc4)c3C[C@H]2CN1C(=O)c1ccccc1	7.9µM*	?	.	-27%	25%
Fc1ccc(Nc2nc(-c3cccnc3)nc3ccccc23)cc1	27%	.	-6%[11.4 µM]	10µM*	?
Cc1[nH]nc2nc(SCC(=O)NCC3CCCO3)n(-c3ccc(Br)cc3)c(=N)c12 (stereo unspecified)	-1%	0%	-2%	7.9µM*	17%
CCn1nnnc1NCc1cccn1C	25µM*	?	-2%	?	13%
COC(=O)Nc1nc2ccc(S(=O)c3ccccc3)cc2[nH]1 (stereo unspecified)	.	.	.	.	-9%
O=C(Nc1ccc(Cl)cn1)C1CCCN1S(=O)(=O)c1ccc(Cl)cc1 (stereo unspecified)	24%	.	1%	?	-8%
O=C(c1ccco1)c1cn(CC(=O)N2CCCc3ccccc32)c2ccccc12	25µM*	?	1%	9%	-20%
C=C1C(=O)C=C2CN(C(=O)c3ccccc3)[C@@](Cc3ccc(F)cc3)(C(=O)OC)[C@@H]12	?	?	.	?	10µM*
COc1ccc(OC)c(S(=O)(=O)N2CCN(Cc3nc4ccc(C)cc4o3)CC2)c1	.	.	-1%	.	.
CC(C)CN(C#N)c1nc(N2CCOCC2)nc(N2CCOCC2)n1	10%	9%[11.4 µM]	-2%	-1%	-14%
COC(=O)c1c(C(=O)OC)c2oc3ccccc3n2c1Cl	23%	14%	?	13µM*	4%
COc1cc2c(C#N)c(N3CCN(c4ccccc4OC)CC3)nc(N)c2c(N)n1	-7%	-10%	?	?	25µM*
CC(=O)NCC(c1ccc2c(c1)OCO2)N1CCN(c2ccccc2)CC1 (stereo unspecified)	.	.	4%	.	.
c1ccc(OCCN2C3=NCCN3c3ccccc32)cc1	25%	16%	0%	-1%	14%
COc1cccc(-n2nnc3c(=O)n(Cc4cccc(C)c4)cnc32)c1	10%	4%	0%	10µM*	.
COc1ccc(CCN2C(=O)c3cccnc3C2=O)cc1OC	3%	-2%	1%	1%	18%
COCCn1c(=O)c(-c2ccc(OC)cc2)nc2cnc(Oc3ccccc3)nc21	?	?	-2%[11.4 µM]	?	7%
CCOC(=O)CN1C(=O)C(CC)Oc2ccc(Cl)cc21 (stereo unspecified)	?	?	0%	?	4%
c1cncc(-c2nc(NCc3cccs3)c3ccccc3n2)c1	14%	32µM*	-2%[11.4 µM]	?	-23%
N=c1c(C(=O)NCc2ccco2)cc2c(=O)n3ccccc3nc2n1Cc1ccccc1	-129%	?	7%	10µM*	?
COC(=O)[C@@]1(Cc2ccc(F)cc2)[C@H]2c3cc(C(=O)N4CCCC4)n(Cc4ccccn4)c3C[C@H]2CN1C(=O)c1ccccc1	?	?	.	-17%	5%
FC(F)(F)c1ccccc1-c1nc(N2CCOCC2)c2ccccc2n1	1µM*	?	4%[11.4 µM]	?	-5%
CCn1c(=S)sc2c(=O)n(-c3ccccc3)c(SCC(=O)NCc3ccco3)nc21	20µM*	?	?	?	-5%

Assay outcomes (PubChem)
